According to PubChem BioAssay (NCATS):
Several values for one entry are separate records, joined by “and”; a condition that tells them apart may be missing. Identical values can stand only once. Records with an inconclusive call do not appear. Activity calls are given as the source filed them. Unless noted, calls follow the shape of the dose curve; as a rule, active = well fitted curve in the direction sought with a large enough effect; inconclusive = small, poorly fitted or top-dose-only effect, or another doubt; inactive = no such curve, though single readings can be large; an effect the other way counts as inactive or inconclusive.

Experiments:
[1] = Cell Viability - H-4-II-E (AID 543); also: % is scaled to controls: 0 for no effect and ±100 for the full control effect; nearly all actives have a fitted effect of over 35% in size
How it was run: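 Luminescent ATP signal (CellTiter-Glo) served as the viability read-out, with cytotoxicity seen as a concentration-dependent ATP drop. Cells were treated for 40 hours in complete medium. AC50 values derive from Hill-equation modelling.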

[2] = Cell Viability - SH-SY5Y (AID 544); details: SH-SY5Y neuroblastoma cell viability; viability change, negative = cytotoxic: at 92.2 µM (top of the series);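 also: 0% = DMSO alone and -100% = 100 µM tamoxifen; nearly all actives have a fitted effect of over 55% in size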
How it was run: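 Luminescent ATP read-out (CellTiter-Glo) measures loss of viable SH-SY5Y neuroblastoma cells after 40 hr compound exposure at 37 °C. AC50 values derive from standard Hill modelling of qHTS concentration-response data.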

[3] = Cellular Toxicity (caspase-3) SHSY5Y (AID 657)
How it was run: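 qHTS, SH-SY5Y, 1500 cells/well, 5 h pre-incubation 37 °C; compound 16 h 37 °C; Caspase-Glo 3/7 1 h RT; luminescence. Norm.: DMSO = 0, 10 uM staurosporine = 100%. Hill fit → AC50.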

[4] = Cell Viability - LYMP2-001 (AID 921);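 also: cells exposed to compound for 24 h at 37 °C; 0% = DMSO only and full inhibition = tetraoctylammonium bromide control wells; nearly all actives have a fitted effect of over 70% in size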
How it was run: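 Steps: seed 2500 lymphoblastoid cells/well; 5 hr, 37 C; add compound; 24 hr, 37 C; CellTiter-Glo reagent, 30 min room temperature; read luminescence. Concentration-response modeled by Hill equation for AC50.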

[5] = MultiTox-Fluor Cytotoxicity Assay - LYMP1-003 - Live Cells (AID 962);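 also: 0% = DMSO only and full loss = 92 µM tetraoctylammonium bromide; cytotoxic hits lower the live-cell protease signal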
How it was run: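 qHTS, 1536-well; 2500 cells/well LYMP1-003; 5 hr 37 C settle; cpd 16 hr 37 C; MultiTox-Fluor reagent 60 min RT; live-cell protease fluor. 405/510; Hill-fit AC50; tetraoctylammonium bromide pos. ctrl.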

[6] = Cell Viability - LYMP2-005 (AID 967);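 also: cells exposed to compound for 24 h at 37 °C; plate controls were DMSO only for no effect and 92 µM tetraoctylammonium bromide control for full effect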
How it was run: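 Acute cytotoxicity is scored as a concentration-dependent drop in intracellular ATP in human lymphoblastoid LYMP2-005 cells after 24 h compound treatment. ATP is quantified by luciferase luminescence, and AC50 is derived by Hill-equation modelling.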

[7] = Cell Viability - LYMP2-013 (AID 970);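 also: cells exposed to compound for 24 h at 37 °C; 0% = DMSO only and full inhibition = tetraoctylammonium bromide control; nearly all actives have a fitted effect of over 55% in size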
How it was run: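 qHTS; 2500 lymphoblastoid cells/well; 5 hr 37 C settle; cpd 24 hr 37 C; CellTiter-Glo, 30 min RT; luminescence. AC50 = Hill fit.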

[8] = Cell Viability - LYMP2-025 (AID 976);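 also: cells exposed to compound for 24 h at 37 °C; plate controls were DMSO only for no effect and tetraoctylammonium bromide control for full effect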
How it was run: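 Seed 2500 LYMP2-025 cells/well; 5 hr at 37 C; add compound; 24 hr at 37 C; add CellTiter-Glo; 30 min RT; read luminescence. AC50 from Hill-modelled concentration-response.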

[9] = Cell Viability - LYMP2-007 (AID 979);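 also: cells exposed to compound for 24 h before reading; 0% = DMSO only and the negative end = 92 µM tetraoctylammonium bromide; nearly all actives have a fitted effect of over 60% in size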
How it was run: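 Luminescent ATP signal (CellTiter-Glo) serves as the viability read-out after 24 hr compound treatment of lymphoblastoid cells in complete medium at 37 C. Concentration-response data were fitted to the Hill equation to give AC50 values.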

[10] = Cell Viability - LYMP2-012 (AID 982);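 also: cellular ATP by luciferase luminescence where a drop means cytotoxicity; cells exposed to compound for one day before reading; 0% = DMSO only and full loss = 92 µM tetraoctylammonium bromide; nearly all actives have a fitted effect of over 55% in size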
[11] = Cell Viability - LYMP2-018 (AID 985);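 also: compound exposure lasted 24 hr at 37 °C; plate controls were DMSO only for no effect and tetraoctylammonium bromide at 92 µM for full effect; nearly all actives have a fitted effect of over 50% in size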
How it was run: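 Luminescent ATP signal (CellTiter-Glo, read after 30 min at room temperature) reports viable cells after 24 hr compound treatment at 37 C. Concentration-response data were fitted to the standard Hill equation for AC50.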

[12] = Cell Viability - LYMP2-026 (AID 989);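 also: cells exposed to compound for 24 h at 37 °C; % is scaled to controls: 0 for no effect and ±100 for the full control effect; nearly all actives have a fitted effect of over 50% in size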
How it was run: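 Luminescent ATP signal (CellTiter-Glo, 30 min room temperature) measures viable lymphoblastoid cells after 24 hr compound treatment at 37 C. Decreased ATP reflects acute toxicity; AC50 values come from Hill-equation modeling.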

[13] = Cell Viability - LYMP1-002 - Assay at 40 hr (AID 994);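 also: 0% = DMSO only and full inhibition = 92 µM tetraoctylammonium bromide; nearly all actives have a fitted effect of over 60% in size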
How it was run: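 Luminescent ATP signal served as the viability readout, with decreases taken as toxicity. Cells were treated with compounds across a concentration range for 40 hours at 37 C, and AC50 values came from standard Hill modeling.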

[14] = qHTS assay for small molecule agonists of retinoid X receptor alpha signaling (AID 588544; calls by dose curve); details: HEK293T RXRa-UAS-bla, beta-lactamase reporter, 18 h; 530 nm emission
[15] = biological target: Retinoic acid receptor RXR-alpha (Homo sapiens) (UniProt P19793); assay: as above
[16] = qHTS assay for small molecule antagonists of retinoid X receptor alpha signaling (AID 588546; active = well fitted inhibition curve with a large enough effect in the signal ratio, with a control signal flat, not every such curve was filed as active; the % refers to the signal ratio;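 also: cells stimulated with 9-cis-retinoic acid as agonist; % is scaled to controls: 0 for no effect and ±100 for the full control effect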); details: HEK293T RXRa-UAS-bla, beta-lactamase ratio, antagonist mode; measured here: W530 green channel, cytotoxicity proxy
How it was run: (§1)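 Beta-lactamase reporter inhibition, read as CCF4 fluorescence ratio (ex 405, em 460/530 nm) after 2 h at RT. HEK293T UAS-bla cells, 2500/well, were stimulated with 9-cis-RA at 500 or 100 nM final alongside test compound for 18 h at 37 C.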

[17] = biological target: Retinoic acid receptor RXR-alpha (Homo sapiens) (UniProt P19793); assay: as above; details: HEK293T RXRa-UAS-bla, beta-lactamase ratio, antagonist mode
How it was run: as §1

[18] = qHTS assay for small molecule agonists of the antioxidant response element (ARE) signaling pathway measured by Nrf2-dependant transcriptional activity (AID 720636; active = well fitted curve in the direction sought with a large enough effect in the repeat runs; an effect the other way counts as inactive or inconclusive;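 also: HepG2 cells with an ARE-driven luciferase reporter; % of control where 0% means no effect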)
How it was run: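 Cells: ARE-luc HepG2 with Nrf2-responsive luciferase. Medium contained 1% dialyzed FBS. Compound exposure lasted 16 hr at 37 C and 5% CO2, followed by ONE-Glo luciferase detection.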

[19] = qHTS assay for small molecule antagonists of the retinoid-related orphan receptor gamma (ROR-gamma) signaling pathway - cell viability counter screen (AID 720652; active = well fitted curve in the direction sought with a large enough effect in the repeat runs; an effect the other way counts as inactive or inconclusive;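 also: compound exposure lasted 16 hr before ATP read; % is scaled to controls: 0 for no effect and ±100 for the full control effect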)
How it was run: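 Luminescence from CellTiter-Glo after 30 min at room temperature reported cellular ATP as the cytotoxicity measure. Cells were the CHO reporter line with doxycycline-induced ROR-gamma expression, exposed to compound for 16 hr at 37 C.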

[20] = Cell Viability - LYMP2-004 (AID 966);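 also: plate controls were DMSO only for no effect and tetraoctylammonium bromide control for full effect; nearly all actives have a fitted effect of over 65% in size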
How it was run: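 Cells seeded 2500/well, rested 5 hr at 37 C, dosed across a concentration series, incubated 24 hr at 37 C, then CellTiter-Glo added for 30 min at room temperature and luminescence read. Hill fitting gave AC50.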

Sequence of Retinoic acid receptor RXR-alpha (Homo sapiens) (P19793 whole entry, looked up): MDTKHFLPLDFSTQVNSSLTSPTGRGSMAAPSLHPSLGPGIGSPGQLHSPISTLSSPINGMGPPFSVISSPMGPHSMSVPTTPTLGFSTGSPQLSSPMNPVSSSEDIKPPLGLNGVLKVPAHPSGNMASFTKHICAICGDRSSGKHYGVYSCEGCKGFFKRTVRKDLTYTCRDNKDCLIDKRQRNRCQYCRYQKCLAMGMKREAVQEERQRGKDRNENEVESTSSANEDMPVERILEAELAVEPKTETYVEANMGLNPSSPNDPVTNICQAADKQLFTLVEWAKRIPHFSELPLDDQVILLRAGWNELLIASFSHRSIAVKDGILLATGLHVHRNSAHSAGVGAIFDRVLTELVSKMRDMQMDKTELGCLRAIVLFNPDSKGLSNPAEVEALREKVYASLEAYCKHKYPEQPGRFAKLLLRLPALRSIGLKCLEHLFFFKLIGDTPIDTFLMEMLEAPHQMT

O=[N+]([O-])c1ccccc1-c1ccccc1
inactive: Potency [1] | Potency [2] | outcome [3] | Potency [4] | outcome [5] | Potency [6] | Potency [7] | Potency [8] | Potency [9] | Potency [10] | Potency [11] | Potency [12] | Potency [13] | outcome [15] | max response [17] 0.902% | Potency [18] | Potency [19]
-2.63%: max response [16]
-6.95%: max response [14]

C=CC(=O)OCC(C)C
-3.12%: max response [14]
4.12%: max response [16]
inactive: Potency [1] | Potency [2] | outcome [3] | Potency [4] | outcome [5] | Potency [20] | Potency [6] | Potency [7] | Potency [8] | Potency [9] | Potency [10] | Potency [11] | Potency [12] | Potency [13] | outcome [15] | max response [17] 5.4% | Potency [18] | Potency [19]

Oc1c(Cl)cccc1Cl
-9.58%: max response [16]
9.22%: max response [14]
inactive: Potency [1] | Potency [2] | outcome [3] | Potency [4] | outcome [5] | Potency [20] | Potency [6] | Potency [7] | Potency [8] | Potency [9] | Potency [10] | Potency [11] | Potency [12] | Potency [13] | outcome [15] | max response [17] 27.8% | Potency [18] | Potency [19]

C/C=C/CC#N
inactive: Potency [1] | Potency [2] | outcome [3] | Potency [4] | outcome [5] | Potency [20] | Potency [6] | Potency [7] | Potency [8] | Potency [9] | Potency [10] | Potency [11] | Potency [12] | Potency [13] | outcome [15] | max response [17] 13.1% | Potency [18] | Potency [19]
5.46%: max response [16]
-10.7%: max response [14]

CCOC(=O)CBr
inactive: Potency [1] | Potency [2] | outcome [3] | Potency [4] | outcome [5] | Potency [20] | Potency [6] | Potency [7] | Potency [8] | Potency [9] | Potency [10] | Potency [11] | Potency [12] | Potency [13] | outcome [15] | max response [17] -3.36% | Potency [18] | Potency [19]
8.56%: max response [14]
-3.97%: max response [16]

Cc1ccc(N)c(C)c1
1.29%: max response [16]
-7.75%: max response [14]
inactive: Potency [1] | Potency [2] | outcome [3] | Potency [4] | outcome [5] | Potency [20] | Potency [6] | Potency [7] | Potency [8] | Potency [9] | Potency [10] | Potency [11] | Potency [12] | Potency [13] | outcome [15] | max response [17] -1.52% | Potency [18] | Potency [19]

C=CC(=O)OC
inactive: Potency [1] | Potency [2] | outcome [3] | Potency [4] | outcome [5] | Potency [20] | Potency [6] | Potency [7] | Potency [8] | Potency [9] | Potency [10] | Potency [11] | Potency [12] | Potency [13] | outcome [15] | max response [17] -3.6% | Potency [18] | Potency [19]
-10.9%: max response [14]
-10.6%: max response [16]

CC(C)[C@]12CC(=O)[C@H](C)[C@H]1C2
-6.67% and -9.54%: max response [14]
-7.72% and -9.15%: max response [16]
inactive: Potency [1] | Potency [2] | outcome [3] | Potency [4] | outcome [5] | Potency [20] | Potency [6] | Potency [7] | Potency [8] | Potency [9] | Potency [10] | Potency [11] | Potency [12] | Potency [13] | outcome [15] | max response [17] 7% and 0.913% | Potency [18] | Potency [19]

Nc1ccc2ccccc2c1
inactive: Potency [1] | Potency [2] | outcome [3] | Potency [4] | outcome [5] | Potency [20] | Potency [6] | Potency [7] | Potency [8] | Potency [9] | Potency [10] | Potency [11] | Potency [12] | Potency [13] | outcome [15] | max response [17] -0.227% | Potency [18] | Potency [19]
-4.26%: max response [16]
-8.86%: max response [14]

CCCBr
-13.5%: max response [14]
-1.75%: max response [16]
inactive: Potency [1] | Potency [2] | outcome [3] | Potency [4] | outcome [5] | Potency [20] | Potency [6] | Potency [7] | Potency [8] | Potency [9] | Potency [10] | Potency [11] | Potency [12] | Potency [13] | outcome [15] | max response [17] 1.56% | Potency [18] | Potency [19]

CC(C)(C)C(O)(CCc1ccc(Cl)cc1)Cn1cncn1 (centres undefined)
inactive: Potency [1] | Potency [2] | outcome [3] | Potency [4] | outcome [5] | Potency [20] | Potency [6] | Potency [7] | Potency [8] | Potency [9] | Potency [10] | Potency [11] | Potency [12] | Potency [13] | outcome [15] | max response [17] -23.2% and -32.6% | Potency [18] | Potency [19]
-9.24% and 6.75%: max response [14]
3% and 12.6%: max response [16]

O=C(O)C(Cl)(Cl)Br
1.14%: max response [16]
-15.6%: max response [14]
inactive: Potency [1] | Potency [2] | outcome [3] | Potency [4] | outcome [5] | Potency [20] | Potency [6] | Potency [7] | Potency [8] | Potency [9] | Potency [10] | Potency [11] | Potency [12] | Potency [13] | outcome [15] | max response [17] 1% | Potency [18] | Potency [19]

CCCCCC[N+](=O)[O-]
-16.5%: max response [14]
-11.1%: max response [16]
inactive: Potency [1] | Potency [2] | outcome [3] | Potency [4] | outcome [5] | Potency [20] | Potency [6] | Potency [7] | Potency [8] | Potency [9] | Potency [10] | Potency [11] | Potency [12] | Potency [13] | outcome [15] | max response [17] -13.3% | Potency [18] | Potency [19]

Oc1cccc(Cl)c1
inactive: Potency [1] | Potency [2] | outcome [3] | Potency [4] | outcome [5] | Potency [20] | Potency [6] | Potency [7] | Potency [8] | Potency [9] | Potency [10] | Potency [11] | Potency [12] | Potency [13] | outcome [15] | max response [17] 4.02% | Potency [18] | Potency [19]
-0.644%: max response [14]
-0.103%: max response [16]

OCC(Cl)CCl (centres undefined)
-11.1%: max response [16]
-11.4%: max response [14]
inactive: Potency [1] | Potency [2] | outcome [3] | Potency [4] | outcome [5] | Potency [20] | Potency [6] | Potency [7] | Potency [8] | Potency [9] | Potency [10] | Potency [11] | Potency [12] | Potency [13] | outcome [15] | max response [17] -4.6% | Potency [18] | Potency [19]
